Screening data (PubChem BioAssay)
Only some compounds are listed: those with a hit (about 19% of all), similar ones and a draw of the others.
IL1B secr inh – inflammasome signaling inhibition, IL-1 beta readout; THP-1 LPS/ATP IL-1B secretion, AlphaLISA, 16 h; active compounds read low; activity change, % at 57.5 µM; 360,000 tested, 4.7% active; AID 743279; in the data active = activity change below about -50%; inconclusive = mostly about -30% to -49%
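THP-1 cells pretreated 1 hr with compounds (up to 57.5 uM final), then stimulated with LPS (250 ng/mL final) plus ATP (1.25 mM final); secreted IL-1B measured by AlphaLISA after 16 hr, decreased signal indicating inhibition.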
TDP1 cell CPT – DT40-hTDP1 cell growth loss with CPT. chicken DT40 Tdp1-/-;hTDP1 cells + 20 nM CPT, ATP luminescence, 48 h. AID 686979. 420,000 tested, 12% active. Potency, µM (highest dose often 46.2 µM), actives largely listed as inhibitors; note: nearly all actives have a fitted effect of over 55% in size
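Cell growth measured by CellTiter-Glo luminescence after a minimum 48 h, 37 C compound exposure with 20 nM CPT in Tdp1-knockout DT40 cells stably expressing hTDP1, seeded 400/well; qHTS titration format.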
HT1080 IDH1KD tx – kills HT-1080 cells with IDH1 knockdown. AID 686971. Potency, µM (titrated, usually from 46.1 µM), usual class: cytotoxic. HT-1080 IDH1 knockdown viability, ATP luminescence, 48 h. 360,000 tested, 2% active
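Viability of IDH1-knockdown HT-1080 fibrosarcoma cells was assessed by CellTiter-Glo after 48 h at 37 °C with titrated compound; concentration-effect curves were classified by fit quality and response size.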
HT1080NT lethal – kills 2HG-producing HT-1080-NT fibrosarcoma cells. HT-1080-NT fibrosarcoma viability, CellTiter-Glo ATP luminescence, 48 h. Potency, µM (doses to about 46.1 µM), usual class: cytotoxic. 360,000 tested, 1.6% active. AID 686970;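 note: NT is the 2HG producing partner of a matched IDH1 knockdown line; nearly all actives have a fitted effect of over 55% in size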
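Read-out is CellTiter-Glo luminescence after 10 minutes at room temperature, following 48 hours' compound treatment of HT-1080-NT cells (750 cells/well, RPMI, 5% FBS, 37 degrees C).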
DT40 TDP1 no CPT – qHTS for Inhibitors of human tyrosyl-DNA phosphodiesterase 1 (TDP1): qHTS in cells in absence of CPT; DT40 Tdp1-/- hTDP1 cells, no CPT, ATP luminescence, 48 h; 420,000 tested, 15% active; Potency, µM (top dose mostly 46.2 µM), hits mostly inhibitors; AID 686978, 2013; note: nearly all actives have a fitted effect of over 55% in size
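Compound effects on proliferation are scored in DT40 Tdp1-/-;hTDP1 cells in the absence of CPT. ATP levels (CellTiter-Glo luminescence) are recorded after a ≥48 hr, 37 °C incubation.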
Large screens that a line does not name were inactive. Unless noted, calls come from the whole dose curve; as a rule, active = well fitted curve in the direction sought with a large enough effect; inconclusive = small, poorly fitted or top-dose-only effect, or another doubt; inactive = no such curve, though single readings can be large; an effect the other way counts as inactive or inconclusive.

COc1cccc(C(=O)NCC2Cc3cccc(-c4cccnc4)c3O2)c1 (configuration not stated)	DT40 TDP1 no CPT inconclusive (no result: IL1B secr inh, HT1080 IDH1KD tx, HT1080NT lethal)
O=C1c2ccccc2NC(c2ccc(Cl)cc2Cl)N1O (configuration not stated)	TDP1 cell CPT inconclusive, HT1080 IDH1KD tx inconclusive, HT1080NT lethal inconclusive, DT40 TDP1 no CPT 16.4µM
CCn1c(C(=O)N2CCC(C(=O)NCCCOC)CC2)cc2sccc21	none (no result: IL1B secr inh, HT1080 IDH1KD tx, HT1080NT lethal)
O=C1c2ccccc2NC(c2c(Cl)cccc2Cl)N1Cc1ccccc1 (configuration not stated)	IL1B secr inh inconclusive, TDP1 cell CPT 16.4µM, HT1080 IDH1KD tx inconclusive, DT40 TDP1 no CPT 18.4µM
CCOc1ccc(/C=N/Nc2cc(C)nc(N3CCOCC3)n2)cc1	TDP1 cell CPT inconclusive, DT40 TDP1 no CPT inconclusive
COc1ccc(-c2c(C)nn3c(C(F)(F)F)cc(C)nc23)cc1OC	DT40 TDP1 no CPT inconclusive (no result: IL1B secr inh, HT1080 IDH1KD tx, HT1080NT lethal)
O=C1OC2(c3ccccc31)c1cc(I)c(O)c(I)c1Oc1c2cc(I)c(O)c1I	DT40 TDP1 no CPT inconclusive (no result: IL1B secr inh, HT1080 IDH1KD tx, HT1080NT lethal)
CCOc1cc(NC(=O)c2ccccn2)c(OCC)cc1NC(=O)c1cccc(C)c1	TDP1 cell CPT 4.11µM, DT40 TDP1 no CPT 1.84µM
Cc1ccc2c(c1)CN(C(=O)CC(c1ccccc1)c1ccco1)CC(C)O2 (configuration not stated)	DT40 TDP1 no CPT inconclusive (no result: IL1B secr inh, HT1080 IDH1KD tx, HT1080NT lethal)
Cc1nc(N/N=C/c2ccc(Br)cc2)cc(N2CCOCC2)n1	TDP1 cell CPT 7.31µM, DT40 TDP1 no CPT inconclusive
CCOC(=O)c1cc(-c2ccccc2)n(CCC(=O)Nc2ccc(Cl)c(C(F)(F)F)c2)c1C	TDP1 cell CPT 3.7µM, DT40 TDP1 no CPT 4.6µM (no result: IL1B secr inh, HT1080 IDH1KD tx, HT1080NT lethal)
CCc1ccccc1NC(=O)c1cc(S(=O)(=O)N2CCCc3ccccc32)ccc1F	TDP1 cell CPT 16µM, DT40 TDP1 no CPT 18µM (no result: IL1B secr inh, HT1080 IDH1KD tx, HT1080NT lethal)
ClCC(CNCc1ccccc1)c1ccccc1 (configuration not stated)	none
Cc1cccc(C)c1NCc1nnc(SCC(=O)Nc2nc(-c3ccccc3)cs2)n1-c1ccccc1	TDP1 cell CPT 2.1µM, DT40 TDP1 no CPT 2.3µM
CCOc1ccc(/C=N/Nc2cc(N3CCOCC3)nc(C)n2)c(O)c1	TDP1 cell CPT inconclusive, DT40 TDP1 no CPT inconclusive
O=C(Nc1ccc(N2CCN(C(=O)c3ccc(Cl)cc3)CC2)cc1)c1cc2ccccc2o1	TDP1 cell CPT inconclusive
COc1ccc(CNC(=O)CCc2cn(C)c3ccccc23)cc1	none (no result: IL1B secr inh, HT1080 IDH1KD tx, HT1080NT lethal)
CC1(c2ccc(OC(F)F)cc2)NC(=O)N(CC(=O)c2ccc3c(c2)OCO3)C1=O (configuration not stated)	none
O=C(O)c1ccc(N2C(=O)CSC2=S)cc1	IL1B secr inh -62, TDP1 cell CPT inconclusive, HT1080NT lethal inconclusive, DT40 TDP1 no CPT inconclusive
CC(C)NC(=O)Nc1nnc([C@H]2C[C@H](O)[C@@H](CO)O2)s1	none
CCOc1ccc(N2CC(c3nc(-c4cc(OC)c(OC)c(OC)c4)no3)CC2=O)cc1 (configuration not stated)	TDP1 cell CPT inconclusive, DT40 TDP1 no CPT 26µM (no result: IL1B secr inh, HT1080 IDH1KD tx, HT1080NT lethal)
CC(=O)c1cc(NC(=O)c2ccc(C)cc2)c(=O)oc1C	IL1B secr inh -106, TDP1 cell CPT 23µM, HT1080 IDH1KD tx inconclusive, DT40 TDP1 no CPT inconclusive
COc1cc(/C=C/c2nc3ccccc3c(=O)[nH]2)cc(OC)c1OC	IL1B secr inh inconclusive, HT1080 IDH1KD tx inconclusive, HT1080NT lethal inconclusive
